Drawing on PubChem BioAssay AID1159506 (National Center for Advancing Translational Sciences (NCATS), 2015), this text covers seed-corrected z-score for 85 sequences.

Whole data set: some 59,000 sequences, median the read-out near -0.00055, cut for the lowest 2% near -2. The sample as a whole holds a higher share of the lowest values than the screen did.

A short description of this experiment: Identification of proteins required for the processing of the EWS-FLI1 nascent transcript.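 Note: robust z of luciferase light less the median z of siRNAs with the same seed.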 The conditions noted are these: TC32 Ewing sarcoma NR0B1-luc vs CMV-luc (EWS-FLI1 target promoter against control promoter), 48 h; screened at 20 nM (by protocol). The method, boiled down:
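Three siRNAs per gene, each in a separate well at 20 nM, were transfected into TC32 cells bearing either reporter construct. Luminescence was measured two days on, and per-gene comparison relied on seed-corrected Z values.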
For the sequence UAAUGUACUUGAUCGCAGC against ASCL3, the seed-corrected z-score was -1.12.

In turn, AUUCCUGACAUUCACAUGC against ZNF439 displayed a seed-corrected z-score of 0.169.

UUCAUAUAUGAGUCAAUGG against HMG20A yielded a seed-corrected z-score of 0.779.

Consider UUCGUUGUCUCGAAGGGCU against TRAPPC2L, for which the seed-corrected z-score is -2.92.

The sequence AUAGAGCCCAUUAUGCUUU against PSG11 displayed a seed-corrected z-score of -1.42.

Consider AUCCGCAUCAGUAACAUUG against CASQ1, for which the seed-corrected z-score was determined as -0.835.

As for UUACAUAUCACGUACAUCC against SENP8, the seed-corrected z-score is 0.448.

Take UCAACUUCCAUGAUUUUCC against IGF2BP2: the seed-corrected z-score is -0.332.

In the case of ACCGUGCCCAGCAUACAUC against LOC541473, the seed-corrected z-score was -4.77.

In the case of UUUACCACAGGUUUCUUCC against HIRIP3, the seed-corrected z-score is -0.591.

UAUAAAUCAACGGAUUCAG against OR5I1: the seed-corrected z-score was 0.416.

As for AUCGAUUCCAUUUCAAGGC against SERHL, the seed-corrected z-score is 0.0431.

UAUCCUAAAAUCGCUGUUG against ARNTL2 yielded a seed-corrected z-score of -0.114.

For the sequence UAAAUAGCAAAUUGCAUAC against DNAJB3, the seed-corrected z-score came out at 1.32.

Turning to UAUUCUGAGAUGCGAAGGC against SLC26A11, the seed-corrected z-score is 0.879.

UGUAGGUGUAGGCUGUUCG against RFX2: the seed-corrected z-score was -4.23.

For the sequence UUCGGCUUCACUGUUAUCC against TNR, the seed-corrected z-score is -2.16.

In turn, UUAAUGAACACAAGCAUGU against RPL23AP14 showed a seed-corrected z-score of 0.756.

On to UCUGGACACGGCUUAUUGC against C17orf58, for which the seed-corrected z-score is 0.125.

As to UUCAAUAUCAUUCCGAGGC against C6orf62, the seed-corrected z-score is 0.77.

For UUUGUGCUUAACUGGCUGG against RPL12, the seed-corrected z-score was -2.56.

On to UCUAUUUUGACCGAGUAUG against CKAP4, for which the seed-corrected z-score was 0.169.

UACCACAUUACACUCGUCU against NPM3 registered a seed-corrected z-score of 0.156.

As to UUUCCAAUAUUUGAAGGUG against IFNK, the seed-corrected z-score is -0.532.

As for UGUGGAUUCGCAUUCGUGC against WNT10B, the seed-corrected z-score is -0.172.

For AUAGAGGUGAGGGUCAUGC against TGFBI, the seed-corrected z-score is -2.38.

The sequence UUUGUAACAUCAAUCAGAG against EXOC4 gave a seed-corrected z-score of 0.287.

Regarding UAAGCACACACAAUGGUAC against DLK2, the seed-corrected z-score turned out to be 0.0903.

On to UUACACUUCAUUUCCAGAG against WNT11, for which the seed-corrected z-score is 1.06.

In the case of AAAGGUCCCAGAGUACAUG against SLC25A20, the seed-corrected z-score was 0.174.

UCUGUUUCUCGCGCACUCG against COX7A1 yielded a seed-corrected z-score of 0.0308.

In turn, UAUCUUUCCUGGUAUGUCA against LPCAT3 had a seed-corrected z-score of -0.533.

For the sequence UAACUUCAAACCGAUUUCU against TRMU, the seed-corrected z-score was -0.389.

As for UAUUGAACUUCAAGGGUCG against EFTUD2, the seed-corrected z-score is -2.91.

UCCUAUAGCAGAAUAUUCC against PVRL3 came in with a seed-corrected z-score of -0.846.

With AUAGGGCACAUCUUGUAGG against CSDC2, the seed-corrected z-score amounted to 0.0846.

As to UCAGCAAAAACAUCUCACU against OR4Q3, the seed-corrected z-score came to 0.873.

As to UUCUUUCCAAACGCAAGAU against RPRML, the seed-corrected z-score was -2.78.

As for UUACGUUCAGAGUCUAUCG against C17orf75, the seed-corrected z-score is 0.0852.

As for AAUGCGACGAGACAAGAUG against WASF2, the seed-corrected z-score is 0.812.

In the case of AUCCUUGAAAGCCUCAUAC against XPR1, the seed-corrected z-score is 0.211.

As to UGUCAUCCCAUCAAUGACU against PPIC, the seed-corrected z-score was -0.679.

As to UCAGUUUGGAAUGAGGAGG against LOC345051, the seed-corrected z-score is -0.469.

For the sequence UACUGAACUCCAUCUGACU against C1orf198, the seed-corrected z-score is 1.54.

As to UUUUGGUCACUUCAAAUUC against MYDGF, the seed-corrected z-score is -2.17.

Take UUCUGGAUUAGAAAGGUUC against NKRF: the seed-corrected z-score was 0.43.

UACGAUCAAAGGUUGAUUC against ATF7IP: the seed-corrected z-score was -4.54.

UUUGAUUCUACUUCAAAAC against CBX3P2 showed a seed-corrected z-score of 0.167.

For the sequence AGACGAUCAAGCUCUGGUG against CYB5R4, the seed-corrected z-score was -0.548.

For UUAGCUGCAACUGGAAGGU against TEX13B, the seed-corrected z-score was -3.82.

Consider UUGUUUGCAGGAAGGGAGG against LOC643770, for which the seed-corrected z-score was -0.34.

In the case of UGUCGUUCAAGGGUCUUCC against IFNE, the seed-corrected z-score amounted to -0.372.

In the case of UUUGUCAGAAAACGCAUCC against GPR149, the seed-corrected z-score is -2.76.

UUUAGCUCUGGAACAAUGC against SLC38A1 gave a seed-corrected z-score of 0.0432.

As to UAUAGUAAAGCCCAGACGG against CNTNAP3, the seed-corrected z-score was -2.74.

Turning to UUAGAGCUACUGAACUGCC against DHX58, the seed-corrected z-score was 0.739.

In the case of UCCCGGUCUGCAUUCUUCC against PHKA1P1, the seed-corrected z-score is -0.749.

For the sequence UUGUAAUCAAAGUAGUAGC against PSMD8, the seed-corrected z-score was -5.85.

As to UCUUUAGGAAUGUAAAGCC against SKIV2L2, the seed-corrected z-score was 0.824.

On to AAACUCUUUAGGAAAGAUG against POLR2D, for which the seed-corrected z-score stood at -0.98.

For UCCGUGCACAUCUUAUAGG against HMG20B, the seed-corrected z-score is 0.0817.

Take UGAUGUUCAGCAUCUUCUC against UBTF: the seed-corrected z-score is -0.484.

Take UUAUUUAUUCCGUUCAUAU against UBE2V2: the seed-corrected z-score is -3.25.

Consider UUAUAGUAUGCAGGAAUGG against FAM150B, for which the seed-corrected z-score was -1.67.

For the sequence UUUCAUAGAAUCUAUCCAG against C20orf196, the seed-corrected z-score is 0.184.

For the sequence AAAUGUCUUAGGGAUUGGG against ITPRIPL1, the seed-corrected z-score is -2.1.

In the case of UUGAUCACCUCAGAGGCCG against USE1, the seed-corrected z-score was -1.2.

UAUGGGACACUUAUUGGAG against PVRIG: the seed-corrected z-score was -0.543.

For the sequence UGGUCUUCACAUUAGAUGC against NUTM1, the seed-corrected z-score is -2.03.

Turning to UUGGAAUCAGUCAUGCUCA against SFTPD, the seed-corrected z-score is 0.0218.

For the sequence UAAGCAACAGGAGCUCAGU against KRT6B, the seed-corrected z-score is 0.507.

Take AGAAGUUUUUGCUCUGUCC against DYRK4: the seed-corrected z-score was 0.321.

UCAAGCUUCACUUUCUUCC against DNAJC17 returned a seed-corrected z-score of 1.06.

As to UAAGUUCUUAGAGUUUUGG against TP53TG3, the seed-corrected z-score is 0.271.

Turning to AAUCCUCUUAUGAAUAACG against ZNF331, the seed-corrected z-score was -0.158.

With UGUUGUAGUAGUAACGCAG against LOC390937, the seed-corrected z-score was -3.19.

In the case of UCCUUCACAAACAUGUCCC against SDK1, the seed-corrected z-score is 0.154.

Take UACACUUGAGUUGACGACC against LOC642335: the seed-corrected z-score is 0.105.

As for UUAUAUUCAUCCUUGUGAC against CRKL, the seed-corrected z-score was 0.239.

With UAGCUUCGAAUAAACAUCC against FAM3D, the seed-corrected z-score is -4.22.

As to UGCAGUGGACCAUUUAUGC against SUN5, the seed-corrected z-score was -1.1.

Take UAAAAUAUCAAGCGAAUCA against LOC399886: the seed-corrected z-score is 0.0836.

UAGGCAUCGAUGUGGAAGC against TELO2: the seed-corrected z-score is 2.04.

AUGGUGUCAAGAAUAAGGC against ROPN1L showed a seed-corrected z-score of 1.14.

Take GUUGUGACCUGUCACGAUG against CTU1: the seed-corrected z-score is -1.99.
